Among the data in PubChem BioAssay (NCI) are growth values, retold here.

Holding throughout (experiment): NCI-60 one-dose screen, 48 h (100 = growth as untreated, 0 = no growth, -100 = all killed)
Details in all cases: 10 µM unless noted

The subject of assay [1] is NCI-H23 lung.
For assay [2], the system named is NCI-H226 lung.
The test system of assay [3] is NCI-H322M lung.
Assay [4] concerns HOP-62 NSCLC.
In assay [5] the test system is NCI-H460 lung.
In assay [6] the test system is HOP-92 NSCLC.
Assay [7] concerns NCI-H522 lung.
The subject of assay [8] is A549/ATCC NSCLC.
Assay [9] concerns 786-0 renal.
The subject of assay [10] is COLO 205 colon.
The test system of assay [11] is DU-145 prostate.
Assay [12] deals with K-562 leukemia.
Assay [13] concerns MALME-3M melanoma.
For assay [14], the system named is MDA-MB-231 breast.
The test system of assay [15] is RXF 393 renal.
Assay [16] deals with SF-268 CNS.
The test system of assay [17] is SF-295 CNS.
Assay [18] relates to SF-539 CNS.
Assay [19] relates to UACC-257 melanoma.
Assay [20] concerns M14 melanoma.

This is part of a sample that, as a whole, favours compounds with a hit. Of some 83,000 tested, about 20% had one in any assay.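 Compound tested at a single concentration for 48 hours in 96-well plates; a percent growth value below 10 was scored as active.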 Values without a mark were called inactive. Calls of active or inactive are those of the source.

Consider `NC(=O)Nc1ccc2ncnc(Nc3cccc(O)c3)c2c1`, for which the growth in [1] was 100%; in assay [2] it was 102%; in assay [3] it was 83.5%; in [4], 92.8%; in [5], 108%; in assay [6] it was 78%. Also, the growth is 102% in assay [7]; 93.5% in assay [8]; 92.6% in assay [9]; 94.7% in assay [10]; 90.4% in [11]; 103% in assay [12]. Also, the growth in assay [13] was 121%; in assay [14], 104%; in [15], 111%; in assay [16], 85.4%; in [17] it was 98.1%; in assay [18], 109%. The growth is 99.8% in [19] and 102% in assay [20].

In the case of `Cc1ccc(NC(=O)c2[nH]c(SCCN(C)C)nc2-c2ccc(F)cc2)cc1C#Cc1cnc2cccnn12`, the growth in assay [1] was 66.7%; in [2], 55.9%; in assay [3], 48.1%; in [4], -8.9% (active); in assay [5], -69.4% (active); in assay [6], 80.4%. The growth is 1.49% (active) in assay [7]; 5.21% (active) in assay [8]; -67.1% (active) in assay [9]; 81.1% in assay [10]; -19% (active) in [11]; -37.3% (active) in [12]. For the same compound, the growth in assay [13] is -9.58% (active); in assay [14], -7.2% (active); in assay [15] it was -61.6% (active); in [16], -23.4% (active); in [17] it was 93.1%; in assay [18], -84.4% (active). Further, the growth in assay [19] is 12.7%; in [20], -75.1% (active).

Turning to `CCOc1ccc([C@@H]2[C@@H](Oc3ccccc3)C(=O)N2c2cc(OC)c(OC)c(OC)c2)cc1`, the growth is 23.9% in [1]; 41.5% in assay [2]; 38.6% in assay [3]; 27.4% in assay [4]; 7.32% (active) in assay [5]; 63.3% in [6]. Besides, the growth in [7] is 10.5%; in [8] it was 23.1%; in assay [9] it was 10.1%; in assay [10] it was -47.2% (active); in [11] it was 12.5%; in assay [12], 6.3% (active). Moreover, the growth in assay [13] is 71.8%; in assay [14], 10.1%; in assay [15], 14.1%; in [16], 33.9%; in assay [17], 13.1%; in [18] it was -12.9% (active). For the same compound, the growth in assay [19] was 73.7%; in assay [20], 4.74% (active).

As for `COc1ccc(Nc2ncnc3c2sc2nc(C)cc(C)c23)cc1`, the growth in assay [1] is 111%; in [2] it was 103%; in assay [3] it was 102%; in assay [4] it was 107%; in assay [5] it was 97.9%; in [6], 130%. The growth was 99.9% in assay [7]; 96% in [8]; 93.9% in assay [9]; 111% in [10]; 102% in assay [11]; 101% in assay [12]. Also, the growth was 94.5% in [13]; 102% in assay [14]; 104% in assay [15]; 94.3% in assay [16]; 112% in assay [17]; 94.6% in [18]. Besides, the figures for the growth in assay [19] and in assay [20] were 93.2% and 102%, respectively.

Regarding `CCCc1n(Cc2ccc3ccccc3n2)cc[n+]1Cc1ccc2ccccc2n1`, the growth was 13% in assay [1]; 38% in assay [2]; 72.1% in assay [3]; 51.7% in assay [4]; 34.2% in assay [5]; 16% in assay [6]. Besides, the growth in assay [7] is 22.8%; in assay [8] it was 62.8%; in assay [9], 85.3%; in assay [10], -43% (active); in [11] it was 51.2%; in assay [12], 12.8%. Also, the growth in assay [13] was 12.5%; in [14] it was 17.8%; in assay [15] it was 48.7%; in assay [16], 27.8%; in assay [17], 59.9%; in assay [18], 31.2%. For the same compound, the growth was -11.5% (active) in assay [19] and 37.2% in assay [20].

As to `CCN(C)CCCOc1ccc(/C(=C(\C)Cc2cccc(OC)c2)c2ccc(OC(C)=O)cc2)cc1`, the growth in assay [1] was 93.9%; in assay [2] it was 86.2%; in [3], 98.5%; in assay [4] it was 97%; in [5], 105%; in assay [6] it was 99.2%. For the same compound, the growth in assay [7] is 94.3%; in assay [8] it was 104%; in [9] it was 101%; in assay [10], 107%; in [11], 104%; in [12], 101%. The growth is 97.3% in assay [13]; 104% in [14]; 106% in [15]; 94.1% in [16]; 99.1% in assay [17]; 101% in [18]. Moreover, the growth in [19] is 109%; in [20] it was 101%.

As to `N#Cc1ccc(NC(=O)Nc2nc3ccc(OC(F)(F)F)cc3s2)cc1`, the growth in assay [1] was -22.1% (active); in assay [2], 12.7%; in assay [3], 4% (active); in assay [4], 3.68% (active); in assay [5] it was -3.29% (active); in [6], -13.1% (active). The growth in assay [7] is -33.5% (active); in assay [8], 3.01% (active); in [9] it was -12.6% (active); in assay [10], -90.1% (active); in assay [11], 23.1%; in assay [12] it was 1.23% (active). The growth is -7.94% (active) in [13]; -18.4% (active) in assay [14]; 21.9% in assay [15]; 21.1% in assay [16]; -25.8% (active) in assay [17]; 7.97% (active) in assay [18]. Moreover, the figures for the growth in assay [19] and in assay [20] were -20.7% (active) and 5.97% (active), respectively.

As to `COc1cc(CN2CCO[C@H](COc3cccc(F)c3)C2)ccc1Cl`, the growth is 48.8% in assay [1]; 59.7% in assay [2]; 73.3% in assay [3]; 33.4% in [4]; 24.8% in [5]; 48.6% in assay [6]. Also, the growth is 30.7% in assay [7]; 29.3% in [8]; 52% in assay [9]; 12.5% in assay [10]; 41.5% in assay [11]; 21.1% in [12]. The growth in [13] was 63.8%; in [14], 33.2%; in assay [15], 79.3%; in assay [16], 48.2%; in assay [17], 28%; in [18] it was 59.5%. The growth is 19.2% in assay [19] and 39.1% in assay [20].
